How the values were obtained:
Assay in all cases: log2 ratio of Biotin-Ahx-Ub-VS probe labelling (fragment/DMSO); higher = less target engagement (more negative = stronger competition), active = hit call of the paper (q ≤ 0.05, log2 ratio ≤ -1)
Details in all cases: compound concentration: 200 uM; treatment time: 3 h
[1] = target: USP9X (UniProt Q93008)
In short: (§1)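 HEK293T lysate, 495 µg per sample in Tris/CHAPS/IGEPAL buffer with protease inhibitors, was treated in triplicate with fragment at 200 µM or vehicle for 3 h and then with Biotin-Ahx-Ub-VS at 0.5 µM final for 1 h. Labelled DUBs were NeutrAvidin-enriched, digested with LysC and trypsin, and run by diaPASEF LC-MS/MS. Spectronaut label-free quantities were global-median-normalised, and values are average log2 fragment/vehicle ratios by unpaired t-test on proteins with ≥2 unique peptides.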

[2] = target: UniProt O00487
In short: as §1

[3] = target: UniProt O00507
In short: as §1

[4] = target: UniProt P51784
In short: as §1

[5] = target: T1, UniProt Q5T2D3
T1 sequence (whole entry): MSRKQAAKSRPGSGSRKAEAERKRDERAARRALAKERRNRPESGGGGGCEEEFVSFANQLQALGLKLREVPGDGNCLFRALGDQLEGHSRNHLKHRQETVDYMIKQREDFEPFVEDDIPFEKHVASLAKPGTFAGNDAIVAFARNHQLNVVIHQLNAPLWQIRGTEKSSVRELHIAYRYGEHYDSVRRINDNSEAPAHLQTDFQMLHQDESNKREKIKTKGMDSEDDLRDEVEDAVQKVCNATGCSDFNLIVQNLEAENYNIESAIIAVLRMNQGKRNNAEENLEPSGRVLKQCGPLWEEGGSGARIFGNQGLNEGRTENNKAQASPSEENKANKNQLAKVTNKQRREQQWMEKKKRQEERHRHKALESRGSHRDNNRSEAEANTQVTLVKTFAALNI
In short: as §1

[6] = target: T2, UniProt Q8TE49
T2 sequence (whole entry): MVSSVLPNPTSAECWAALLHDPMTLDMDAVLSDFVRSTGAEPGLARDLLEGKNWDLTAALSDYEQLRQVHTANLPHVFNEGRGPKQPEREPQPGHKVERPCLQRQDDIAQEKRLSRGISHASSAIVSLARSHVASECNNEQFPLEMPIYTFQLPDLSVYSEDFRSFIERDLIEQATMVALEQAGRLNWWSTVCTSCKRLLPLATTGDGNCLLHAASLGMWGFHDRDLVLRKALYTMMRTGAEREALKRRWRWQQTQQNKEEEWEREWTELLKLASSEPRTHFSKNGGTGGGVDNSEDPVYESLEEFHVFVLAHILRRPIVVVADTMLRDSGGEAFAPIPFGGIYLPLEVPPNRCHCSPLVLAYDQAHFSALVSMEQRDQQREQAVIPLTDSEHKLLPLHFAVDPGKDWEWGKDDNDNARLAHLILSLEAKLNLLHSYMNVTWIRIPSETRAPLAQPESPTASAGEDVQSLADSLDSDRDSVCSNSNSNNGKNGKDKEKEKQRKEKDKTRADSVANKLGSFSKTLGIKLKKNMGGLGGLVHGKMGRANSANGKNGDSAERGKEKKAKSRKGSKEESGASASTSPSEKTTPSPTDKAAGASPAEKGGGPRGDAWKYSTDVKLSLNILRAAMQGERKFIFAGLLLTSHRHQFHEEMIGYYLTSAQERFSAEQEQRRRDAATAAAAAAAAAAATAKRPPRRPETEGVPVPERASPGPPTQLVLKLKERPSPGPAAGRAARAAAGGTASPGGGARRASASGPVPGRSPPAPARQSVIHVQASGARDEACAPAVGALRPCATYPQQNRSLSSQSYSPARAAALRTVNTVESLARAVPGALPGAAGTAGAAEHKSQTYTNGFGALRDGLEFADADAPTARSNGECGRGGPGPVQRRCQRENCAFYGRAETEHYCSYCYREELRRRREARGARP
In short: as §1

[7] = target: T3, UniProt Q9P2H5
T3 sequence (whole entry): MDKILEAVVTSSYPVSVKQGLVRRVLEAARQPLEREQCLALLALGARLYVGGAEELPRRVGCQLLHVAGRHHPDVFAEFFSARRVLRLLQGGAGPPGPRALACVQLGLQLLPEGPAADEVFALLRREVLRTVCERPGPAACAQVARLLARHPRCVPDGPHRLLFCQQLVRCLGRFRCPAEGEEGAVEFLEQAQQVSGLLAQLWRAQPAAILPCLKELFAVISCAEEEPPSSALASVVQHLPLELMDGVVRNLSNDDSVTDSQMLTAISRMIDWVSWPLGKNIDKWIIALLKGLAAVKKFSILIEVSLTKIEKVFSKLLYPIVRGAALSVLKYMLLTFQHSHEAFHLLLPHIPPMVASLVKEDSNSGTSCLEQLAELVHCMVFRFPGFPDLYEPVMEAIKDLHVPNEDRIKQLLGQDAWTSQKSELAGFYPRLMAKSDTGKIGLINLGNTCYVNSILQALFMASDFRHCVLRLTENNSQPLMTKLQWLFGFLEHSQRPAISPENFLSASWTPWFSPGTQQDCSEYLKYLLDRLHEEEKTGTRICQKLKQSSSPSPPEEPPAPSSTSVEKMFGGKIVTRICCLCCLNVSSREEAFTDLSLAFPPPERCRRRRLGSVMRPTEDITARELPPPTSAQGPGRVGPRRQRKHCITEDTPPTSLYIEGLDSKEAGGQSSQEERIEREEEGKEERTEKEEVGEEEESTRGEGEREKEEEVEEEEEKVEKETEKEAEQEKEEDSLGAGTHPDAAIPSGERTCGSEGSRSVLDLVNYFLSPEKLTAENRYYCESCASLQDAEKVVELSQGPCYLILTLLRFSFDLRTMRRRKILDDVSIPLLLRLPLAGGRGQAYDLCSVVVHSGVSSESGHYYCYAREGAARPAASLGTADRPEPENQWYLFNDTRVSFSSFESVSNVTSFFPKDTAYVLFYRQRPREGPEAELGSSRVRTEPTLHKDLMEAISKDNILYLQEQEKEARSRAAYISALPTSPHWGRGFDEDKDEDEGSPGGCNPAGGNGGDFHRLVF
In short: as §1

[8] = target: T4, UniProt Q9UGI0
T4 sequence (whole entry): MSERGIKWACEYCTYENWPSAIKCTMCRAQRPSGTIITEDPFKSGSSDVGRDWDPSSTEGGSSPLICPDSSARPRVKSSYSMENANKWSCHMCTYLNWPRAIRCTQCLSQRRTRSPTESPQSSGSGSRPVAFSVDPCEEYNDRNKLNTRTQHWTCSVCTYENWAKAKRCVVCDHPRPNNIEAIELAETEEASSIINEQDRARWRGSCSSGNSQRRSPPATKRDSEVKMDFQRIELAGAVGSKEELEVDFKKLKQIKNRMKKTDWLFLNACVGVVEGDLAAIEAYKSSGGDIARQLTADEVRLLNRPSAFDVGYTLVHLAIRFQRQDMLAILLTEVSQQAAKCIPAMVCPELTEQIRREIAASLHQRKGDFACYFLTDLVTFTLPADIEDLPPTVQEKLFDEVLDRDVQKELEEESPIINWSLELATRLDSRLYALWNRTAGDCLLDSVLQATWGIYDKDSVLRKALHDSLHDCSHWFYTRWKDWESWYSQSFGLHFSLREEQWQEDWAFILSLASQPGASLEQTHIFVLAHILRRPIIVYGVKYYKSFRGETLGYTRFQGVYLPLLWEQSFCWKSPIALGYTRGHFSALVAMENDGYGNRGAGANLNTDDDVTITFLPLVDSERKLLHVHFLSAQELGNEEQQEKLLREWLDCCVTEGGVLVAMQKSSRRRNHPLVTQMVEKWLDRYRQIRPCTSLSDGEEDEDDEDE
In short: as §1

[9] = target: T5, YOD1 (UniProt Q5VVQ6)
T5 sequence (whole entry): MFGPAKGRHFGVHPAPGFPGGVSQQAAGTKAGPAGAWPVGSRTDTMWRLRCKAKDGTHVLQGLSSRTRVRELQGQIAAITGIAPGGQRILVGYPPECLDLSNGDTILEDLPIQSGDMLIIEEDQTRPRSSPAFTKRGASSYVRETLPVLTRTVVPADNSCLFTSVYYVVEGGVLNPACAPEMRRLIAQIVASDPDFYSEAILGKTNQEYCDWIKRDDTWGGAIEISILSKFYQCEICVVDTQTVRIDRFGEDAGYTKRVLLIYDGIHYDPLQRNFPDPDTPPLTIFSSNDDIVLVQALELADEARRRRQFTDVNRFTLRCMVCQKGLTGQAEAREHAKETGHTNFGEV
In short: as §1

Measured: log2 ratio of Biotin-Ahx-Ub-VS probe labelling

Chain of USP9X (Q93008 whole entry, the tested form may be a part): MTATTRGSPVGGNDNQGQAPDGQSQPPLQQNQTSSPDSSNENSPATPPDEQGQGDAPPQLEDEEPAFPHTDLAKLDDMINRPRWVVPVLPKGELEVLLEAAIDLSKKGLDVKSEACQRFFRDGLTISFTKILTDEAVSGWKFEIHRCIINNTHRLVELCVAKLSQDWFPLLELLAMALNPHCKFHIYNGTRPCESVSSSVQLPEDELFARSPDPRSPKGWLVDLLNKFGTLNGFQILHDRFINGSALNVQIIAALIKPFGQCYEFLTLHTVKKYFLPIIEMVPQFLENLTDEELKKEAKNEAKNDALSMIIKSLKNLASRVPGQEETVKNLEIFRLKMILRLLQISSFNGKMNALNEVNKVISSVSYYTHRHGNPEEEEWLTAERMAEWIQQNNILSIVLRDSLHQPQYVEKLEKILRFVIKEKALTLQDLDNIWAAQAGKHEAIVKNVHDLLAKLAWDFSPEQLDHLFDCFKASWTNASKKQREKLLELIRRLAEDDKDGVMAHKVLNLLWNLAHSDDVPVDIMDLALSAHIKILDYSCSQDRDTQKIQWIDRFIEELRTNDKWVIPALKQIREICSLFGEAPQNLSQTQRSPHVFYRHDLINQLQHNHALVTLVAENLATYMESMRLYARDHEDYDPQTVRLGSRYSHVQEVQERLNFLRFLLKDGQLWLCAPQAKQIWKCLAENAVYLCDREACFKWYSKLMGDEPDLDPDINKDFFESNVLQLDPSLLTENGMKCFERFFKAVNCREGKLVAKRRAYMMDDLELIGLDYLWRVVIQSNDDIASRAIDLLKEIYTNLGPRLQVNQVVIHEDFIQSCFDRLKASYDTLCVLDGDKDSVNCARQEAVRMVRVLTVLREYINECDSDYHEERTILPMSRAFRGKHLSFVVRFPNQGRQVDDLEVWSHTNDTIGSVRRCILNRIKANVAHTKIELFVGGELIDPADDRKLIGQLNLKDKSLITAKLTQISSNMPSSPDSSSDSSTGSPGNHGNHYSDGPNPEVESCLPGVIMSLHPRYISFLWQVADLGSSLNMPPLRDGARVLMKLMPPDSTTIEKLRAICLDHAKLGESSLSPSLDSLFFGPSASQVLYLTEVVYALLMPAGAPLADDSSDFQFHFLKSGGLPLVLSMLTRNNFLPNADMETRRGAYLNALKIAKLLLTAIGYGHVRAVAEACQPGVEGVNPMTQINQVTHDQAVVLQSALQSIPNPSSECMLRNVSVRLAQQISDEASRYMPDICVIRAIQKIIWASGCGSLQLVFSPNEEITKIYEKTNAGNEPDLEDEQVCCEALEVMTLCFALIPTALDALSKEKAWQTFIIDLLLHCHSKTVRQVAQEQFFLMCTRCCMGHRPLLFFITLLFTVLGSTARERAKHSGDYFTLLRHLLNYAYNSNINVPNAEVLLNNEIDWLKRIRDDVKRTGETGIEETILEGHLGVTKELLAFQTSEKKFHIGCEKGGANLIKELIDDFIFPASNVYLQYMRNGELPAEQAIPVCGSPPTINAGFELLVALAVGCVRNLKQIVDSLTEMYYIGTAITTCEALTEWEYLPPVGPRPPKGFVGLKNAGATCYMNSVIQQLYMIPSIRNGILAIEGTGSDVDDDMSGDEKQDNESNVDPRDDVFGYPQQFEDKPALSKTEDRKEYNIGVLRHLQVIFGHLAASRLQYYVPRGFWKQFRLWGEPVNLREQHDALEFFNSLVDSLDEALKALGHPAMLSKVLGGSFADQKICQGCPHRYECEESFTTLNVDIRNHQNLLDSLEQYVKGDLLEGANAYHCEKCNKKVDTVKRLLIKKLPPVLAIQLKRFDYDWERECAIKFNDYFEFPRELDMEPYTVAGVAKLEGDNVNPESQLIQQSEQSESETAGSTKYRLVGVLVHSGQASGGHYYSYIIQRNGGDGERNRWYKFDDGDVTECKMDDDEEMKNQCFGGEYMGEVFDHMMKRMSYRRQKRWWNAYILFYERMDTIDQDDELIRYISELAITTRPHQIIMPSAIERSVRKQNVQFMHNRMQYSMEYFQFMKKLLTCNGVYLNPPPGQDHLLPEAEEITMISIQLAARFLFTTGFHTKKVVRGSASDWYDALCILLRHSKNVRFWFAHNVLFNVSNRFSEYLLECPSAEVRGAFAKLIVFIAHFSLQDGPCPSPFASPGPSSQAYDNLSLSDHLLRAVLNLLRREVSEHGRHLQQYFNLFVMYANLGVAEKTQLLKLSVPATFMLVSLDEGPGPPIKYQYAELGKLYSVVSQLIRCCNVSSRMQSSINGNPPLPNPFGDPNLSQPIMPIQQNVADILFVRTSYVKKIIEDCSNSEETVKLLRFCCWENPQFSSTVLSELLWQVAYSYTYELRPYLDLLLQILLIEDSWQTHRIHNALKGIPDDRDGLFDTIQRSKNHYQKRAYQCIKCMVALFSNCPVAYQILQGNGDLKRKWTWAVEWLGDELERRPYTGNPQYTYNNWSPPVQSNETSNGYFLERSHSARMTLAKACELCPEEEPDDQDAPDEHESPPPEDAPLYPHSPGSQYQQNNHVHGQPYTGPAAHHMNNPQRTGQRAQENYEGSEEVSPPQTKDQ
Chain of UniProt P51784 (P51784 whole entry): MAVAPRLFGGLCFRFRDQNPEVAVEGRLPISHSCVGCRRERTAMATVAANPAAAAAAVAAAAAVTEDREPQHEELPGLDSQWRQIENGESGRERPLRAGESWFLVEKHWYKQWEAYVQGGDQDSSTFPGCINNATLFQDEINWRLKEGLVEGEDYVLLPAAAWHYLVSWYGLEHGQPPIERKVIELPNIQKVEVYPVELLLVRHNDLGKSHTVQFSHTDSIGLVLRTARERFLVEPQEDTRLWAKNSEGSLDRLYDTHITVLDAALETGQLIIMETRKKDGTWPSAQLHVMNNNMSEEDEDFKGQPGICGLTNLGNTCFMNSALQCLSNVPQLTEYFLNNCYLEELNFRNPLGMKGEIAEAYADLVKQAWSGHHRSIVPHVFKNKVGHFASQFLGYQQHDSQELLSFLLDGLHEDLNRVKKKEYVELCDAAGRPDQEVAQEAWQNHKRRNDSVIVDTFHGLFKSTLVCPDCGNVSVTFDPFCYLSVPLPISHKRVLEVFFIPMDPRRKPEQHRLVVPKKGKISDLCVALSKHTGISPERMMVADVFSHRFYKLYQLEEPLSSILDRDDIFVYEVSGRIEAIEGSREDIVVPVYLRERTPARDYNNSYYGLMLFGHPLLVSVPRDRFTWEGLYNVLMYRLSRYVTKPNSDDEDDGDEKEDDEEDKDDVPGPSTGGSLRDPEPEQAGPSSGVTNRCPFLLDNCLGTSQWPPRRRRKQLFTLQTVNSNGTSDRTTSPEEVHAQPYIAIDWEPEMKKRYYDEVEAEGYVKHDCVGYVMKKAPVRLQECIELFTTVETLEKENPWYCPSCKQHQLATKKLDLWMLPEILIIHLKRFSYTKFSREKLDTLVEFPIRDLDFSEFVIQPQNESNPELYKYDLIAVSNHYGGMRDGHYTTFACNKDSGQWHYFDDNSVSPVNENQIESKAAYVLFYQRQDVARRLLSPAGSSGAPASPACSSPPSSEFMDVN
Chain of UniProt O00487 (O00487 whole entry): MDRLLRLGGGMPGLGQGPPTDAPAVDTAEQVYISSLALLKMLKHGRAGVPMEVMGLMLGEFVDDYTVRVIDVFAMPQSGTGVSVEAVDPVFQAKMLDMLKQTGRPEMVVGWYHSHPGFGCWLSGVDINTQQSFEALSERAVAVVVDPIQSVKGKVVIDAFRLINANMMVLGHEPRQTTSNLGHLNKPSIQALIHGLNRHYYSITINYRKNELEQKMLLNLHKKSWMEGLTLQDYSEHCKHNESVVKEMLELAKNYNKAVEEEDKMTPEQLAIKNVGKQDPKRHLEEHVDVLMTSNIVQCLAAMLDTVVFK

O=C(CN1CCN(C(=O)CCl)CC1)Nc1cccc(F)c1
inactive: [1] -0.429 | [2] 0.0211 | [3] 0.00838 | [4] -0.0576 | [5] -0.264 | [6] -0.292 | [7] -0.486 | [8] -0.37 | [9] 0.0312

Source: the supplement of paper PMC11732987, “Enantioselective OTUD7B fragment discovery through chemoproteomics screening and high-throughput optimisation” (Communications Chemistry, 2025)
